From PubChem
In the library only some 8.9% were active in any assay of this set; here they are far more common.
12-hLO inh – qHTS Assay for Inhibitors of 12-hLO (12-human lipoxygenase) | Potency, µM (series often up to 57.1 µM), for the others: at the highest dose activity change, negative = inhibition, hits mostly inhibitors | AID 1452, 2008 | actives 0.12% (n = 150,000) | purified 12-hLO, xylenol orange hydroperoxide absorbance; also: potency is read from the fitted curve at half-maximal effect; nearly all actives have a fitted effect of over 55% in size
Target sequence (P18054 whole entry, looked up): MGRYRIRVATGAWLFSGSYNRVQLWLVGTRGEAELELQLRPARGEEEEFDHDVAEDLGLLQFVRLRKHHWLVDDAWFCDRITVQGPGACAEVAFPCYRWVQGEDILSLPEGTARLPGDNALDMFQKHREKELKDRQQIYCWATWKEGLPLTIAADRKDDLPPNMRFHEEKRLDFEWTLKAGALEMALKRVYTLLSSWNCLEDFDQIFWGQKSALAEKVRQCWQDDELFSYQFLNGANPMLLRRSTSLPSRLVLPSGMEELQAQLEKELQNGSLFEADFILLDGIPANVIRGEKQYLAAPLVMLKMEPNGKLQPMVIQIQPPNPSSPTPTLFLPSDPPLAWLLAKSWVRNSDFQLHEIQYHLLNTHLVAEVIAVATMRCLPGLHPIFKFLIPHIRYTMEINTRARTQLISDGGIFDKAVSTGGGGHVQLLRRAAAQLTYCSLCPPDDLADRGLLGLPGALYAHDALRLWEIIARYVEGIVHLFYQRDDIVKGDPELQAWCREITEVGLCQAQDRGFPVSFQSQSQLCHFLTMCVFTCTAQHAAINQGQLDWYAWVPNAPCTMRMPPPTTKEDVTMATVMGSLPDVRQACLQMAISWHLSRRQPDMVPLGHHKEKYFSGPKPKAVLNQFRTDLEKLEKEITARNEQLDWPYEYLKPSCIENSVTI
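Purified human 12hLO (150 nM final) was preincubated with compounds for 15 min at room temperature in 25 mM Hepes pH 7.0, 0.01% Triton X-100, then reacted with 40 uM arachidonic acid for 30 min. Hydroperoxide was detected with ferrous iron/xylenol orange.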
IMPase cell inh – qHTS Assay for Identifying the Cell-Membrane Permeable IMPase Inhibitors. Inositol monophosphatase 1 (Rattus norvegicus), P97697. inhibition (IP1 accumulation), % at 46.1 µM. CHO-M1 cells, IP1 accumulation, HTRF TR-FRET ratio. AID 901, 2007. 120,000 tested, under 10 active; active = well fitted curve in the direction sought with a large enough effect in the signal ratio, not every such curve was filed as active; inconclusive = small, poorly fitted or top-dose-only effect, or a change in a side signal; inactive = no such curve, though single readings can be large or run the other way; the % refers to the signal ratio;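 also: cells stimulated with carbachol in lithium chloride buffer; plate controls were DMSO basal wells for no effect and reference inhibitor wells for full effect; higher means more IMPase inhibition seen as more IP1 and lower FRET ratio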
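The IP-One HTRF competitive assay in carbachol-stimulated CHO-M1 cells quantifies cellular IP1. Compounds spanned up to 46 uM final, and activity is expressed as AC50 from concentration-response fits of the ratio and donor data.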
NPSR antagonist – qHTS Assay for Antagonists of the Neuropeptide S Receptor: cAMP Signal Transduction; AID 1461, 2008; actives 1% (n = 220,000); Q6W5P4; CHO-NPSR cells, cAMP TR-FRET, antagonist mode; Potency, µM (series often up to 38.3 µM), for inactives: top-dose activity change, negative = inhibition, usual class: inhibitors; also: potency is read from the fitted curve at half-maximal effect; nearly all actives have a fitted effect of over 50% in size
IMPase Li inh – qHTS Assay for Identifying the Cell-Membrane Permeable IMPase Inhibitors: Potentiation with Lithium | CHO-M1 cells, IP1 TR-FRET (IP-One), carbachol + lithium | Potency, µM (doses to about 59.4 µM), inactives show at the highest dose activity, negative = IMPase inhibition, actives largely listed as inhibitors | actives 0.35% (n = 210,000);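 also: IP1 builds up when IMPase is blocked and the TR-FRET signal falls; potency is read from the fitted curve at half-maximal effect; plate controls were basal vehicle for no effect and high inhibitor control for full effect; nearly all actives have a fitted effect of over 50% in size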
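CHO cells stably expressing M1 receptor (2000/well) were cultured 16–30 h, then exposed to compounds with a small lithium addition for 30 min at 37C. IP1 was measured by TR-FRET competition; AC50 from Hill fits.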
ALDH1A1 inh – qHTS Assay for Inhibitors of Aldehyde Dehydrogenase 1 (ALDH1A1); Aldehyde dehydrogenase 1A1 (Homo sapiens), P00352; Purified ALDH1A1, NADH fluorescence, propionaldehyde substrate; Potency, µM (highest dose often 75.3 µM), for the others: top-dose activity, negative = inhibition, actives largely listed as inhibitors; actives 7.3% (n = 220,000); AID 1030, 2008; active = well fitted inhibition curve with a large enough effect, not every such curve was filed as active; inconclusive = small, poorly fitted or top-dose-only effect, or another doubt; inactive = no such curve, though single readings can be large or run the other way;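 also: potency is read from the fitted curve at half-maximal effect; plate controls were no enzyme wells and a reference inhibitor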
HPGD block – qHTS Assay for Inhibitors of HPGD (15-Hydroxyprostaglandin Dehydrogenase). 15-hydroxyprostaglandin dehydrogenase [NAD(+)] (Homo sapiens), P15428. purified HPGD, NADH fluorescence kinetic, PGE2 substrate. Potency, µM, inactives show top-dose activity change, negative = inhibition, usual class: inhibitors. actives 4.3% (n = 150,000). AID 894, 2007; active = well fitted inhibition curve with a large enough effect, not every such curve was filed as active; inconclusive = small, poorly fitted or top-dose-only effect, or another doubt; inactive = no such curve, though single readings can be large or run the other way; also: potency is read from the fitted curve at half-maximal effect
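NADH formation kinetics: reaction with 30 uM PGE2 and 1 mM NAD+ (final), 20 nM enzyme, Tris-HCl pH 8 with Tween 20, after 15 min compound preincubation at room temperature. Fluorescence change, last versus first of five reads.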
Numbers without * were called inactive; ! = a repeat was not active; [ ] = dose if it differs, or a comment. Unless noted, calls follow the shape of the dose curve; as a rule, active = well fitted curve in the direction sought with a large enough effect; inconclusive = small, poorly fitted or top-dose-only effect, or another doubt; inactive = no such curve, though single readings can be large; an effect the other way counts as inactive or inconclusive. Unless noted, % is scaled to controls: 0 for no effect and ±100 for the full control effect.

For CN(C)c1ccc(C2N3CC4(C)CN2CC(C)(C3)C4O)cc1 (centres undefined) the results were 12-hLO inh 0%, IMPase cell inh 4, NPSR antagonist -12%[46.1 µM], IMPase Li inh 10%[38.3 µM], ALDH1A1 inh 0.89µM* and HPGD block -24%.
For CCOC(=O)N1CCN(c2cc(NCCC(=O)O)c3c4c(onc24)-c2ccccc2C3=O)CC1 the results were 12-hLO inh -13%, IMPase cell inh inconclusive, NPSR antagonist 10µM*, IMPase Li inh 201%[38.3 µM], ALDH1A1 inh 14µM* and HPGD block -26%.
O=C(CCN1CCN(CCO)CC1)Nc1ccc(F)c(F)c1 was read as 12-hLO inh 2%, IMPase cell inh 4, NPSR antagonist -2%[46.1 µM], IMPase Li inh -1%[38.3 µM], ALDH1A1 inh 7% and HPGD block -11%.
COC(=O)c1c(NC(C)=O)sc(C)c1C was read as NPSR antagonist 32%, IMPase Li inh 4% and ALDH1A1 inh 9%.
Screening COc1ccc(NC(=O)/C(C#N)=C\c2ccc(N3CCOCC3)o2)cc1 returned NPSR antagonist 14%, IMPase Li inh 18% and ALDH1A1 inh inconclusive.
`COc1ccccc1-c1cc(C(=O)NCc2cccs2)no1` gave 12-hLO inh -1%, IMPase cell inh 7, NPSR antagonist inconclusive, IMPase Li inh -5%[38.3 µM], ALDH1A1 inh inconclusive and HPGD block 14µM*.
`O=C(NC1CCCC1)c1nc2c(nnn2Cc2ccccc2Cl)c(=O)[nH]1` gave 12-hLO inh 2%, IMPase cell inh 0, NPSR antagonist -13%[46.1 µM], IMPase Li inh 12%[38.3 µM], ALDH1A1 inh -2% and HPGD block inconclusive.
`CCCCCCCCCCCCCCCCCCO` gave 12-hLO inh 0%[0.00818 µM], IMPase Li inh 6%, ALDH1A1 inh 11% and HPGD block -8%.
Cc1oc(/N=C/c2ccccc2O)c(C#N)c1C was read as 12-hLO inh -13%, IMPase cell inh 1, NPSR antagonist -12%[46.1 µM], IMPase Li inh 11%[38.3 µM], ALDH1A1 inh inconclusive and HPGD block -20%.
O=C(c1ccco1)N1N=C(C2CCCCC2)CC1(O)C(F)(F)F (centres undefined) was read as NPSR antagonist -5%, IMPase Li inh 4% and ALDH1A1 inh 6.3µM*.
`O=C(O)c1ccc(SSc2ccc(C(=O)O)cn2)nc1` gave 12-hLO inh -16%[11.4 µM], IMPase Li inh -1%, ALDH1A1 inh inconclusive and HPGD block 4µM*.
CC1=C(C#N)C(=O)NC(=O)/C1=C\c1ccc(-c2ccc(C)cc2[N+](=O)[O-])o1 was read as NPSR antagonist -14%, IMPase Li inh 6% and ALDH1A1 inh 13µM*.
Screening Cc1ccsc1C1C2=C(CCCC2=O)Nc2ncnn21 (centres undefined) returned 12-hLO inh -1%, IMPase cell inh 1, NPSR antagonist -11%[46.1 µM], IMPase Li inh 16%[38.3 µM], ALDH1A1 inh inconclusive and HPGD block -23%.
`COc1cc(/C=C/C(=O)/C=C(O)/C=C/c2ccc(O)c(OC)c2)ccc1O` gave 12-hLO inh -18%, IMPase Li inh 4%, ALDH1A1 inh -4% and HPGD block 22µM*!.
`Cc1cc(N=Cc2c(O)n(-c3cccc(Cl)c3)c(=O)c3ccccc23)no1` gave 12-hLO inh -1%, NPSR antagonist -19%, IMPase Li inh 3%, ALDH1A1 inh -11% and HPGD block -15%.
For COc1ccc(/C=N/NC(=O)c2nn(-c3ccc(Cl)cc3)c(=O)c3c(N)scc23)cc1 the results were 12-hLO inh inconclusive, IMPase cell inh -3, NPSR antagonist -20%[46.1 µM], IMPase Li inh 27%[38.3 µM], ALDH1A1 inh 6.3µM* and HPGD block 11µM*.
Cc1nc(SCC(=O)c2ccccc2)n[nH]1 was read as 12-hLO inh -27%, IMPase cell inh 4, NPSR antagonist -4%[46.1 µM], IMPase Li inh -3%[38.3 µM], ALDH1A1 inh 22µM* and HPGD block inconclusive.
C/C(N)=C(/C#N)C(=O)CSc1nncn1-c1ccccc1 was read as NPSR antagonist 21%, IMPase Li inh 2% and ALDH1A1 inh 19%.
`c1ccc2c(-c3csc(-c4ccncc4)n3)c[nH]c2c1` gave NPSR antagonist -4%, IMPase Li inh 16% and ALDH1A1 inh -12%.
For COC(=O)C1=C(C)NC(C)=C(C(=O)OC)C1c1ccc(-c2cccc(Cl)c2Cl)o1 the results were 12-hLO inh -3%, IMPase cell inh -12, NPSR antagonist inconclusive, IMPase Li inh -4%, ALDH1A1 inh inconclusive and HPGD block inconclusive.
C=CCN1C=CC(=C/C=C(/C#N)C(=O)OCC)C=C1 was read as 12-hLO inh 5%, IMPase cell inh 42, NPSR antagonist 10µM*, IMPase Li inh 26%, ALDH1A1 inh -4% and HPGD block inconclusive.
For COc1ccc(/C=C/C(=O)NC(=S)Nc2ccc(S(=O)(=O)Nc3cc(OC)ncn3)cc2)cc1 the results were NPSR antagonist -44%, IMPase Li inh 15% and ALDH1A1 inh 28µM*.
O=C1NC(=O)C(Nc2cccc3ccccc23)S1 (centres undefined) was read as 12-hLO inh -2%, IMPase cell inh 7, NPSR antagonist -6%, IMPase Li inh 1%, ALDH1A1 inh -6% and HPGD block inconclusive.
`O=C1c2ccccc2C(=O)N1CC#CCN1CCN(C(c2ccccc2)c2ccccc2)CC1` gave 12-hLO inh -22%, IMPase cell inh 18, NPSR antagonist inconclusive, IMPase Li inh 50%[38.3 µM], ALDH1A1 inh 16µM* and HPGD block -11%.
Screening CC1(C)CC(=O)c2cnc(N)nc2C1 returned 12-hLO inh 2%, IMPase cell inh 3, NPSR antagonist -2%[46.1 µM], IMPase Li inh -21%[38.3 µM], ALDH1A1 inh inconclusive and HPGD block -12%.
Screening O=C(Nc1ccsc1C(=O)NC1CCCCC1)c1ccc(F)cc1 returned 12-hLO inh 1%, IMPase cell inh -11, NPSR antagonist -10%[46.1 µM], IMPase Li inh 28µM*, ALDH1A1 inh inconclusive and HPGD block -18%.
CC(C)Sc1nc(NCc2ccco2)c2c3c(sc2n1)COC(C)(C)C3 was read as 12-hLO inh -14%, IMPase cell inh 8, NPSR antagonist -16%[46.1 µM], IMPase Li inh 3%[38.3 µM], ALDH1A1 inh inconclusive and HPGD block inconclusive.
For O=C(c1cccc(-c2nnc(-c3ccccc3)o2)c1)N1CCCCCC1 the results were 12-hLO inh 4%, IMPase cell inh 3, NPSR antagonist -30%[46.1 µM], IMPase Li inh 22%[38.3 µM], ALDH1A1 inh inconclusive and HPGD block 8.9µM*.
